Test results published in PubChem BioAssay (EPA / NIEHS).
The source made the active and inactive calls. The calls were made as follows: active = hit-call score of the fitted dose curve at least 0.9, where 1 is the maximum; inactive = score below 0.9.

What was measured:
[1] = read-out: Tumor necrosis factor receptor superfamily member 6 (Homo sapiens) (UniProt P25445); assay: LTEA_HepaRG_FAS: Life Technologies and Expression Analysis (LTEA) Assay for Fas cell surface death receptor (FAS) using HepaRG (AID 2283447); details: mRNA level, 48 h; actives raise or lower the signal
How it was run: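 FAS transcript level was measured by TaqMan qRT-PCR against three housekeeping genes after 48 h chemical exposure. Cells were HepaRG, 0.5% DMSO vehicle, with a top concentration of 100 uM and half-log dilutions over eight points, in duplicate.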

[2] = read-out: Fatty acid synthase (Homo sapiens) (UniProt P49327); assay: LTEA_HepaRG_FASN: Life Technologies and Expression Analysis (LTEA) Assay for Fatty Acid Synthase (FASN) using HepaRG (AID 2283448); details: mRNA level, 48 h; actives raise or lower the signal
How it was run: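 Cells were plated, cultured 48 h, switched to serum-free induction medium, then dosed in duplicate (max 100 uM, half-log dilutions, 0.5% DMSO) for 48 h. RNA was then isolated and FASN quantified by qRT-PCR.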

[3] = read-out: Cyclin D2 (CCND2), CCND2 (gene 894); assay: LTEA_HepaRG_CCND2: Life Technologies and Expression Analysis (LTEA) Assay for Cyclin D2 (CCND2) using HepaRG (AID 2283449); details: mRNA level, 48 h; actives raise or lower the signal
How it was run: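 CCND2 transcript levels, quantified by qRT-PCR and normalised to three housekeeping genes, were fitted bidirectionally against 0.5% DMSO. HepaRG cultures were dosed 48 h in duplicate with an 8-point half-log series up to 100 uM.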

[4] = read-out: Cyclin Dependent Kinase Inhibitor 1A (CDKN1A), CDKN1A (gene 1026); assay: LTEA_HepaRG_CDKN1A: Life Technologies and Expression Analysis (LTEA) Assay for Cyclin Dependent Kinase Inhibitor 1A (CDKN1A) using HepaRG (AID 2283450); details: mRNA level, 48 h; actives raise or lower the signal
How it was run: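 Differentiated human HepaRG cells, pre-cultured 48 h, were exposed in duplicate for 48 h in serum-free induction medium to eight half-log concentrations up to 100 uM (0.5% DMSO). CDKN1A mRNA was measured by qRT-PCR, normalized to ACTB/GAPDH/POLR2A, bidirectionally fitted versus DMSO.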

[5] = read-out: Cyclin D1 (CCND1), CCND1 (gene 595); assay: LTEA_HepaRG_CCND1: Life Technologies and Expression Analysis (LTEA) Assay for Cyclin D1 (CCND1) using HepaRG (AID 2283451); details: mRNA level, 48 h; actives raise or lower the signal;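 as to AC50: TaqMan qRT-PCR transcript level normalised to ACTB GAPDH and POLR2A housekeeping genes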
How it was run: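 Differentiated human HepaRG cells in serum-free induction medium were exposed 48 h to eight half-log concentrations up to 100 uM in 0.5% DMSO; mRNA quantified by TaqMan qRT-PCR, normalized to ACTB, GAPDH, POLR2A, fitted bidirectionally versus DMSO.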

[6] = read-out: catalase (CAT), CAT (gene 847); assay: LTEA_HepaRG_CAT: Life Technologies and Expression Analysis (LTEA) Assay for catalase (CAT) using HepaRG (AID 2283452); details: mRNA level, 48 h; actives raise or lower the signal;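 as to AC50: TaqMan qRT-PCR signal normalized to ACTB GAPDH and POLR2A housekeeping genes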
How it was run: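 Expression of CAT was quantified by TaqMan qRT-PCR with ACTB/GAPDH/POLR2A normalization after 48 h chemical exposure of HepaRG. Eight-point half-log series, top 100 uM, in 0.5% DMSO; gain or loss fitted against vehicle.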

[7] = read-out: flavin-containing dimethylaniline monooxygenases 3 (FMO3), FMO3 (gene 2328); assay: LTEA_HepaRG_FMO3: Life Technologies and Expression Analysis (LTEA) Assay for flavin-containing dimethylaniline monooxygenases 3 (FMO3) using HepaRG (AID 2283453); details: mRNA level, 48 h; actives raise or lower the signal
How it was run: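 FMO3 transcript quantified by TaqMan qRT-PCR against three housekeeping genes after 48 h chemical exposure of HepaRG cells. Eight-point half-log series, top 100 uM, 0.5% DMSO vehicle; phenobarbital 1mM induction control; up- or down-regulation fitted.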

[8] = read-out: Cytochrome P450 (CYP1A1), CYP1A1 (gene 1543); assay: LTEA_HepaRG_CYP1A1: Life Technologies and Expression Analysis (LTEA) Assay for Cytochrome P450 (CYP1A1) using HepaRG (AID 2283454); details: mRNA level, 48 h; actives raise or lower the signal
How it was run: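 Differentiated HepaRG cells in serum-free induction medium were exposed in duplicate for 48 h to eight half-log concentrations up to 100 uM in 0.5% DMSO. CYP1A1 mRNA was quantified by TaqMan qRT-PCR, normalized to ACTB, GAPDH and POLR2A.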

[9] = read-out: CFLAR gene, CFLAR (gene 8837); assay: LTEA_HepaRG_CFLAR: Life Technologies and Expression Analysis (LTEA) Assay for CFLAR gene using HepaRG (AID 2283455); details: mRNA level, 48 h; actives raise or lower the signal
How it was run: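 Transcript level by qRT-PCR (normalized to ACTB, GAPDH and POLR2A) after 48 h chemical exposure of HepaRG cells, top concentration 100 uM with half-log steps, 0.5% DMSO vehicle, duplicates; fitted bidirectionally against DMSO baseline.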

[10] = read-out: Forkhead box O1 (FOXO1), FOXO1 (gene 2308); assay: LTEA_HepaRG_FOXO1: Life Technologies and Expression Analysis (LTEA) Assay for Forkhead box O1 (FOXO1) using HepaRG (AID 2283456); details: mRNA level, 48 h; actives raise or lower the signal
How it was run: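 FOXO1 transcript quantified by qRT-PCR after 48 h chemical exposure (top 100 uM, half-log steps, 0.5% DMSO) of HepaRG cells, housekeeping-normalized (ACTB/GAPDH/POLR2A). Changes fitted in both directions relative to vehicle.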

[11] = read-out: Forkhead box O3 (FOXO3), FOXO3 (gene 2309); assay: LTEA_HepaRG_FOXO3: Life Technologies and Expression Analysis (LTEA) Assay for Forkhead box O3 (FOXO3) using HepaRG (AID 2283459); details: mRNA level, 48 h; actives raise or lower the signal
How it was run: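 FOXO3 transcript measured by qRT-PCR (normalized to ACTB, GAPDH, POLR2A) after 48 h exposure of HepaRG cells in serum-free induction medium. Duplicates, eight half-log concentrations up to 100 uM, 0.5% DMSO; gain or loss fitted against DMSO.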

[12] = read-out: ABC Transporter (ABCB1), ABCB1 (gene 5243); assay: LTEA_HepaRG_ABCB1: Life Technologies and Expression Analysis (LTEA) Assay for ABC Transporter (ABCB1) using HepaRG (AID 2283460); details: mRNA level, 48 h; actives raise or lower the signal
How it was run: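 ABCB1 transcript level measured by TaqMan qRT-PCR against three housekeeping genes after 48 h chemical exposure of differentiated HepaRG cells. Top concentration 100 uM, half-log steps, eight points, 0.5% DMSO vehicle; bidirectional fit relative to DMSO.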

[13] = read-out: growth arrest and DNA damage 45 (GADD45B), GADD45B (gene 4616); assay: LTEA_HepaRG_GADD45B: Life Technologies and Expression Analysis (LTEA) Assay for growth arrest and DNA damage 45 (GADD45B) using HepaRG (AID 2283461); details: mRNA level, 48 h; actives raise or lower the signal
How it was run: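 Differentiated HepaRG cells, plated 48 h then switched to serum-free induction medium, were exposed 48 h in duplicate to eight half-log concentrations from 100 uM in 0.5% DMSO; mRNA quantified by qRT-PCR, normalized to ACTB/GAPDH/POLR2A, bidirectional fit versus DMSO.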

[14] = read-out: ABC Transporter (ABCB11), ABCB11 (gene 8647); assay: LTEA_HepaRG_ABCB11: Life Technologies and Expression Analysis (LTEA) Assay for ABC Transporter (ABCB11) using HepaRG (AID 2283463); details: mRNA level, 48 h; actives raise or lower the signal
How it was run: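 ABCB11 transcript levels quantified by TaqMan qRT-PCR against three housekeeping genes after 48 h chemical exposure of HepaRG cultures. Concentrations up to 100 uM in half-log steps, 0.5% DMSO vehicle; both induction and suppression scored.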

[15] = read-out: Broad substrate specificity ATP-binding cassette transporter ABCG2 (Homo sapiens) (UniProt Q9UNQ0); assay: LTEA_HepaRG_ABCG2: Life Technologies and Expression Analysis (LTEA) Assay for ABC Transporter (ABCG2) using HepaRG (AID 2283465); details: mRNA level, 48 h; actives raise or lower the signal
How it was run: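 ABCG2 transcript was quantified by TaqMan qRT-PCR against three housekeeping genes in HepaRG cells. Cells were treated in duplicate for 48 h across an 8-point half-log series up to 100 uM, with 0.5% DMSO vehicle. Gain or loss versus DMSO was fit.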

[16] = read-out: ATP-citrate lyase (ACLY), ACLY (gene 47); assay: LTEA_HepaRG_ACLY: Life Technologies and Expression Analysis (LTEA) Assay for ATP-citrate lyase (ACLY) using HepaRG (AID 2283466); details: mRNA level, 48 h; actives raise or lower the signal
How it was run: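 ACLY mRNA quantified by qRT-PCR on Fluidigm arrays against three housekeeping genes, after 48 h chemical treatment of HepaRG cells (top concentration 100 uM, half-log steps, 0.5% DMSO vehicle). Up- or down-regulation fitted relative to DMSO.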

[17] = read-out: growth arrest and DNA damage 45 (GADD45A), GADD45A (gene 1647); assay: LTEA_HepaRG_GADD45A: Life Technologies and Expression Analysis (LTEA) Assay for growth arrest and DNA damage 45 (GADD45A) using HepaRG (AID 2283458); details: mRNA level, 48 h; actives raise or lower the signal
How it was run: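 Transcript induction or loss, quantified by TaqMan qRT-PCR against three housekeeping genes, is the read-out. HepaRG cells received chemicals for 48 h across eight half-log concentrations from 100 uM in 0.5% DMSO; gain and loss fitted relative to DMSO.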

[18] = read-out: ABC Transporter (ABCC3), ABCC3 (gene 8714); assay: LTEA_HepaRG_ABCC3: Life Technologies and Expression Analysis (LTEA) Assay for ABC Transporter (ABCC3) using HepaRG (AID 2283462); details: mRNA level, 48 h; actives raise or lower the signal
How it was run: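 HepaRG cells in serum-free induction medium were exposed for 48 h in duplicate to 8-point half-log concentrations topping at 100 uM in 0.5% DMSO. ABCC3 mRNA was measured by qRT-PCR normalized to ACTB, GAPDH and POLR2A, with bidirectional fitting versus DMSO.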

[19] = read-out: ABC Transporter (ABCC2), ABCC2 (gene 1244); assay: LTEA_HepaRG_ABCC2: Life Technologies and Expression Analysis (LTEA) Assay for ABC Transporter (ABCC2) using HepaRG (AID 2283464); details: mRNA level, 48 h; actives raise or lower the signal
How it was run: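 HepaRG cells were plated 48 h, switched to serum-free induction medium, then exposed in duplicate for 48 h to 8 concentrations (top 100 uM, half-log steps, 0.5% DMSO). ABCC2 mRNA was measured by qRT-PCR normalized to ACTB/GAPDH/POLR2A; bidirectional fitting versus DMSO.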

[20] = CEETOX_H295R_TESTO: CeeTox H295R High-throughput Steroidogenesis Assay for Testosterone (TESTO) (AID 2283457); details: actives raise or lower the signal;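 as to AC50: cells exposed to chemicals for 48 h before medium collection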
How it was run: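 H295R human adrenal cells in DMEM/F12 with ITS+ and Nu-Serum, exposed to chemicals for 48 h. Testosterone in medium measured by MTBE extraction, reverse-phase HPLC-MS/MS; bidirectional fit versus DMSO baseline. MTT viability checked in same wells.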

Measured: AC50

Broad substrate specificity ATP-binding cassette transporter ABCG2 (Homo sapiens), sequence (Q9UNQ0 whole entry, looked up): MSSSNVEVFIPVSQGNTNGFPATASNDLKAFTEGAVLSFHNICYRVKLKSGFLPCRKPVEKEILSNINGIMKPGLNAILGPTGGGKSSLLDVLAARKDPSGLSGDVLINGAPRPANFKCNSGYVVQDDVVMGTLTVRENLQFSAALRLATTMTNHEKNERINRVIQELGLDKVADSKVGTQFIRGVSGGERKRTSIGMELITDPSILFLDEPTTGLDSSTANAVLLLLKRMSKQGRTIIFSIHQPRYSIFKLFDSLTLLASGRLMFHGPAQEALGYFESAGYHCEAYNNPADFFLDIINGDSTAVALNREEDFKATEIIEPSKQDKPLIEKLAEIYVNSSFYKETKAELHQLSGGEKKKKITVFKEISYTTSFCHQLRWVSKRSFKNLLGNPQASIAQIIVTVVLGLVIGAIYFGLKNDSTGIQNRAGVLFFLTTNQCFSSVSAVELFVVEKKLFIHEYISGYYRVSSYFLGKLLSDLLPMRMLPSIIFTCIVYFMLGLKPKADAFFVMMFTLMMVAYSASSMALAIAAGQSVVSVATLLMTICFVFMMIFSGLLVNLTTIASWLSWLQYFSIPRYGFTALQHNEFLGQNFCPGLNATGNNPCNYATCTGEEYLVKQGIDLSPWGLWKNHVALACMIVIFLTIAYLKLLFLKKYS
Fatty acid synthase (Homo sapiens), sequence (P49327 whole entry, looked up): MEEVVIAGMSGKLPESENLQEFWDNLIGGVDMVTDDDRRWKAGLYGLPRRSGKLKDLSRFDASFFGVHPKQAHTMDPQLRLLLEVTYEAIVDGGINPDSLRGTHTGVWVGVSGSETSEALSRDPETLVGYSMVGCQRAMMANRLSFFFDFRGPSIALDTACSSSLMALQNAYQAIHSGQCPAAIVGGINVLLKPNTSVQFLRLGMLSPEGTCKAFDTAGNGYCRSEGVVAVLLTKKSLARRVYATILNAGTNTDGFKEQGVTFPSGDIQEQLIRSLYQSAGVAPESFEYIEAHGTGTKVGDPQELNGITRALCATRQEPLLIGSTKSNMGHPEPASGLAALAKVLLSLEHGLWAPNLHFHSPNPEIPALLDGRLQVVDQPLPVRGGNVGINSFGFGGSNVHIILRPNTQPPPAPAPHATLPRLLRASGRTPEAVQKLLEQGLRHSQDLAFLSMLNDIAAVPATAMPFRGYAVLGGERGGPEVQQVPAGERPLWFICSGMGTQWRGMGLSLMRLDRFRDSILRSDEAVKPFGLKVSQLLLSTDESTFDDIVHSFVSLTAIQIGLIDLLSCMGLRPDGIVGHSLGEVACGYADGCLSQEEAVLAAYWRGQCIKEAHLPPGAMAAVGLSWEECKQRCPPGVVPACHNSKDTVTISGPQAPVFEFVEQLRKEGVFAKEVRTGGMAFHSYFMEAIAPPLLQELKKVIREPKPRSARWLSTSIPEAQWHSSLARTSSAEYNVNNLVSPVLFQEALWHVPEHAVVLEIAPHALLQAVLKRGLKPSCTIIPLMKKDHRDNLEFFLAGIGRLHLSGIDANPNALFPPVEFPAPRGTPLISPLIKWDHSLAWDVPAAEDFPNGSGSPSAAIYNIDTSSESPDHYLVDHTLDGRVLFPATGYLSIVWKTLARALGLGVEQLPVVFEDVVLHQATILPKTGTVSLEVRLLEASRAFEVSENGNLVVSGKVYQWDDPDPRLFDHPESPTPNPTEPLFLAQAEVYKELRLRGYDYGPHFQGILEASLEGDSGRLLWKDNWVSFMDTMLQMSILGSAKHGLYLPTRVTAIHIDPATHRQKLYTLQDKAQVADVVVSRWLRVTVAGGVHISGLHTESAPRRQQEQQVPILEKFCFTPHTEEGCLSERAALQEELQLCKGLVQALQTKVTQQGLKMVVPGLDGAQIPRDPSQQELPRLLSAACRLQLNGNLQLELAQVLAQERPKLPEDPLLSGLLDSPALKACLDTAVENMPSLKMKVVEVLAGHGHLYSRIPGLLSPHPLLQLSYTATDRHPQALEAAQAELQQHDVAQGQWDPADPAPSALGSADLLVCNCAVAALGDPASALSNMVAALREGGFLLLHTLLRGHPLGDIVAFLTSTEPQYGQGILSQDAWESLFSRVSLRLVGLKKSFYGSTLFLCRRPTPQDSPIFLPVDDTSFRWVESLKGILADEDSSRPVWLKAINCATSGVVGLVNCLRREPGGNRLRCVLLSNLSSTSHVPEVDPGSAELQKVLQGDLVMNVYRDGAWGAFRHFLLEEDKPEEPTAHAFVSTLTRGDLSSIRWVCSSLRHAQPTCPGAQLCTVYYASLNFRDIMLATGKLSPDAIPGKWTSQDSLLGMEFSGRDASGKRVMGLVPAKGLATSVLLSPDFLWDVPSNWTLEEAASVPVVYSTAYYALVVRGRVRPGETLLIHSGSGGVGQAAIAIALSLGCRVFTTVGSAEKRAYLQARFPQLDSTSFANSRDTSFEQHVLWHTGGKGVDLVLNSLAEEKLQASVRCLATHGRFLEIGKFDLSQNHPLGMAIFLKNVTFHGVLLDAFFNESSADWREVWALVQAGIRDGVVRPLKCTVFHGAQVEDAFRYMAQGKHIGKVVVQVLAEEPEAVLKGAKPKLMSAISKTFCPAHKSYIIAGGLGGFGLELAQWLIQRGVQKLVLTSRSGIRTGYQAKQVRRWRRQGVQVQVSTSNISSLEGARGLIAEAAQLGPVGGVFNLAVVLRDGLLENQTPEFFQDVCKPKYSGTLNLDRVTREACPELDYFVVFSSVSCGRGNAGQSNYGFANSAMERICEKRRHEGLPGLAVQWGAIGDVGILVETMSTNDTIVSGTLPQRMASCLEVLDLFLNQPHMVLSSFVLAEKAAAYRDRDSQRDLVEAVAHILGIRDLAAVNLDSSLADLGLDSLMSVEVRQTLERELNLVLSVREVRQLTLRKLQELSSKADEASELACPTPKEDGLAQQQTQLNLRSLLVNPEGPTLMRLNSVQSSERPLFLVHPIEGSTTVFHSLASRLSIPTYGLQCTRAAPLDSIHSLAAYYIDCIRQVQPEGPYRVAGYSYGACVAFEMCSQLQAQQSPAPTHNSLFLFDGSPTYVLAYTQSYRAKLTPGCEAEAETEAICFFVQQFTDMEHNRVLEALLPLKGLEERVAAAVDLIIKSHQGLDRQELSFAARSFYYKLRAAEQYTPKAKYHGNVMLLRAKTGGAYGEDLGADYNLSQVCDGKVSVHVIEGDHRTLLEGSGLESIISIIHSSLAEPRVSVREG

O=C(OCCCCCOC(=O)c1ccccc1)c1ccccc1
active: [1] 1.08 µM | [3] 2.48 µM | [5] 2.78 µM | [7] 0.503 µM | [8] 1.18 µM | [9] 0.228 µM | [10] 1.19 µM | [11] 0.14 µM | [12] 0.27 µM | [14] 0.572 µM | [15] 0.773 µM | [16] 50 µM
inactive: [2] | [4] | [6] | [13]

Cc1nc(C)nc(N2C[C@@H](C)N(c3ccnc([C@@H](C)O)n3)[C@@H](C)C2)n1
not listed: [15] | [20]
inactive: all other assays above

C=CCc1ccc(O)c(OC)c1
not listed: [15] | [18] | [20]
inactive: all other assays above

Cc1nc(-c2ccc3c(c2)CCN(CCC2CCC(NC(=O)/C=C/c4ccc(F)cc4)CC2)CC3)no1 (centres undefined)
active: [8] 23.2 µM | [20] 0.248 µM
not listed: [15]
inactive: all other assays above

CCCCCCOCCO
active: [8] 50 µM
not listed: [7] | [20]
inactive: all other assays above

CCCCCCCC=O
active: [6] 1.44 µM | [8] 50 µM
not listed: [15] | [20]
inactive: all other assays above

COc1ccc(S(=O)(=O)N2C(=O)[C@@](c3ccccc3OC)(N3C[C@H](O)C[C@H]3C(=O)N(C)C)c3cc(Cl)ccc32)c(OC)c1
inactive: [1] | [3] | [8] | [9] | [20] | [11] | [12] | [13]
active: [2] 22.7 µM | [4] 84.9 µM | [5] 85.5 µM | [6] 23.7 µM | [10] 35.9 µM | [18] 50 µM | [14] 14.9 µM | [19] 31.4 µM | [15] 11.7 µM | [16] 90.5 µM
